Results on 39 compounds are retold here after PubChem BioAssay.

Calls of active or inactive are those of the source. How the calls were made is not given here.

In this test the test system is Aerobactin synthetase IucA (Klebsiella pneumoniae hvKP1). Put plainly: Biochemical IucA enzyme inhibition primary screen of the Spectrum library (AID 1346200).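 Further: 100% = wells without compound and 0% = wells lacking enzyme.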 Conditions: malachite green pyrophosphate, A620, at 8 µM, active compounds read low.
Regarding `NNC(=O)c1ccncc1`, the activity remaining is 106% (inactive).

As to `CC(=O)O[C@]1(C(C)=O)CCC2C3C=C(C)C4=CC(=O)CCC4(C)C3CCC21C` (some centres undefined), the activity remaining is 98% (inactive). Then `COC(=O)[C@H](c1ccccc1Cl)N1CCc2sccc2C1`, with 119% (inactive). Then `CC12CCC3c4ccc(OCc5ccccc5)cc4CCC3C1C[C@@H](O)[C@@H]2O` (some centres undefined), with 119% (inactive). Then `CCNC(=O)CC[C@H](N)C(=O)O`, with 119% (inactive); and `CN(C/C=C/C#CC(C)(C)C)Cc1cccc2ccccc12`, with 114% (inactive). As to `CC(C)CCCC(C)N` (centres undefined), the activity remaining was 121% (inactive). Then `CCOc1ccc(NC(C)=O)cc1`, with 97.1% (inactive). For `CC(=O)S[C@@H]1CC2=CC(=O)CC[C@]2(C)[C@H]2CC[C@@]3(C)[C@@H](CC[C@@]34CCC(=O)O4)C12` (some centres undefined), the activity remaining is 106% (inactive).

Regarding `O=C1OC(c2ccc(O)cc2)(c2ccc(O)cc2)c2ccccc21`, the activity remaining is 115% (inactive). For `Cc1cc(NS(=O)(=O)c2ccc(N)cc2)no1`, the activity remaining was 110% (inactive).

As to `NC(COCc1ccccc1)C(=O)O` (centres undefined), the activity remaining was 105% (inactive). Then `COc1ccc(-c2cc(=O)c3c(OC(C)=O)cc(OC(C)=O)cc3o2)cc1`, with 108% (inactive); and `CC(C)C1=CC2=CCC3[C@](C)(CCC[C@]3(C)C(=O)O)C2CC1` (some centres undefined), with 94.8% (inactive); and `S=c1nc[nH]c2nc[nH]c12`, with 120% (inactive).

`O=c1cc[nH]c(=S)[nH]1`: the activity remaining was 97.7% (inactive). Then `COc1ccc(C(C)=O)c(O)c1`, with 83.8% (inactive). Take `COc1cc(OC)c(-c2c(OC)cc(OC)cc2OC)c(OC)c1`: the activity remaining was 106% (inactive). Next, `O=C1C(O)=C(O)C(=O)C(O)=C1O`: 125% (inactive); `CNS(=O)(=O)Cc1ccc2[nH]cc(CCN(C)C)c2c1`: 115% (inactive). Then `Oc1ccc([C@H]2Oc3cc(O)cc(O)c3C[C@H]2O)cc1`, with 113% (inactive).

`CC(=O)O[C@H]1C[C@@H](OC(C)=O)C(C)(C)C2C[C@@H](OC(C)=O)[C@]3(C)C([C@H](OC(C)=O)C[C@@]4(C)[C@H](c5ccoc5)OC(=O)[C@H]5O[C@]543)[C@]21C` (some centres undefined): the activity remaining was 104% (inactive). Then `CCN(CC)CCOC(=O)C(Cc1cccc2ccccc12)CC1CCCO1` (centres undefined), with 99.1% (inactive); and `O=C1CC(c2ccccc2)Oc2ccccc21` (centres undefined), with 125% (inactive); and `C[C@H](CC(=O)C(O)C(C)(C)O)[C@H]1C(=O)C[C@@]2(C)C3=CCC4C(C)(C)[C@@H](O[C@@H]5OC[C@@H](O)[C@H](O)[C@H]5O)CC[C@@]45C[C@@]35[C@@H](O)C[C@]12C` (some centres undefined), with 109% (inactive). Next, `CCCC1O[C@@H]2CC3C4CCC5=CC(=O)C=CC5(C)C4[C@@H](O)CC3(C)[C@]2(C(=O)CO)O1` (some centres undefined): 115% (inactive).

For `O=c1c(O)c(-c2ccccc2)oc2ccccc12`, the activity remaining is 92.5% (inactive). For the compound `COc1c(-c2coc3cc4c(cc3c2=O)CC(O)C(C)(C)O4)ccc2c1C=CC(C)(C)O2` (centres undefined), the activity remaining was 112% (inactive). Then `CC(=O)N1CCN(c2ccc(OCC3CO[C@](Cn4ccnc4)(c4ccc(Cl)cc4Cl)O3)cc2)CC1` (some centres undefined), with 97% (inactive).

On to `CCN(CC)CCNC(=O)c1cc(Br)c(N)cc1OC`, for which the activity remaining is 109% (inactive). Take `Cc1ccc(-c2cc(C(F)(F)F)nn2-c2ccc(S(N)(=O)=O)cc2)cc1`: the activity remaining was 95% (inactive).

Consider `CC(C)Oc1ccc2c(=O)cc(-c3ccccc3)oc2c1`, for which the activity remaining was 114% (inactive). Next, `C=C1C(=O)O[C@@H]2C3OC3(C)CC/C=C(\C)CC[C@@H]12` (some centres undefined): 105% (inactive); `CCC(=O)c1c(O)cc(O)cc1O`: 116% (inactive). As for `CCC(c1ccc(O)cc1)C(CC)c1ccc(O)cc1` (centres undefined), the activity remaining was 121% (inactive). Then `Cn1cc[nH]c1=S`, with 99.8% (inactive); and `Cc1cc(O)c2c(c1O)C(=O)c1c(O)cc(C)c(O)c1C2=O`, with 100% (inactive). Next, `Cn1c(=O)c2c(ncn2CC(O)CO)n(C)c1=O` (centres undefined): 104% (inactive). Consider `Nc1nccs1`, for which the activity remaining was 89.3% (inactive).
